# Screening data as filed in PubChem.
# KB-V1 MDR tox: KB-V1 MDR subline cytotoxicity | KB-V1 MDR cells viability, CellTiter-Glo, 72 h | Potency, µM (top dose mostly 46.1 µM), usual class: cytotoxic | hit rate 3.4% among 400,000 | AID 1347076; further: potency means the concentration at half of the fitted maximal effect; on the % scale 0 is the no-effect control and ±100 the full control effect; nearly all actives have a fitted effect of over 60% in size
#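 KB-V1 MDR subline cells in DMEM (phenol-red free, 10% FBS) exposed to compounds in qHTS concentration series for 72 h at 37 degrees C. Viability read by CellTiter-Glo luminescence; concentration-effect curves fitted after normalization and correction.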
# KCNH2 WT inh: blocks the wildtype human KCNH2 potassium channel | U2OS, BacMam KCNH2, thallium flux FluxOr; hits give low values | AID 720551 | hit rate 0.37% among 340,000 | Q12809 | activity change, % at 1.84 µM;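 active means maximum activity change below -70%; inconclusive means maximum activity change between -70% and -50%; inactive means maximum activity change above -50%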; further: on the % scale 0 is the no-effect control and ±100 the full control effect
#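 U2OS cells transduced with wild-type KCNH2 virus are loaded with FluxOr dye for 45 min, and thallium flux is measured in kinetic reads before and after stimulation buffer. Rate constants are normalized to DMSO controls.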
# MCF10A rereplic: DNA re-replication induction in MCF 10a cells; MCF 10A DNA re-replication, Hoechst nuclear intensity, 48 h; hit rate 2.9% among 350,000; Potency, µM (top dose mostly 46.1 µM), for inactives: at the highest dose activity, positive = re-replication, most hits filed as activators; AID 624296; further: potency means the concentration at half of the fitted maximal effect; % of control where 0% means no effect; nearly all actives have a fitted effect of over 50% in size
# KCNH2 3.1 inh: KCNH2 3.1 (human) potassium channel inhibition. activity change, % (tested at about 1.8 µM). hit rate 0.95% among 340,000. U2OS KCNH2 3.1, thallium flux FluxOr; hits give low values. AID 720553;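 active means maximum activity change below -70%; inconclusive means maximum activity change from -70% to -50%; inactive means maximum activity change above -50%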;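 further: thallium influx rate constant from kinetic fluorescence after stimulation buffer; on the % scale 0 is the no-effect control and ±100 the full control effect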
#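 Channel expression came from 3.1 mutant virus (1.77 x 10^8 /mL) applied to suspended U2OS cells for 4 h. Flux was tracked with FluxOr dye plus Red40 quencher, and kinetic rate constants normalized to controls.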
# SW480 rereplic: inducers of DNA re-replication in SW480 colon cancer cells; SW480 DNA re-replication, Hoechst DNA content imaging, 48 h; Potency, µM (highest dose often 46.1 µM), without a hit: at the highest dose re-replication activation, hits mostly activators; hit rate 1.8% among 340,000; AID 624297; further: potency means the concentration at half of the fitted maximal effect; % of control where 0% means no effect; nearly all actives have a fitted effect of over 55% in size
#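 SW480 cells exposed to compounds for 48 hr at 37 C, 5% CO2, then Hoechst-stained 40 min. Nuclear DNA content imaged by fluorescence scanning (405 nm excitation, 500-530 nm emission); re-replication scored as increased high-intensity nuclei.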
# KB-3-1 tox: KB-3-1 parental cell cytotoxicity; AID 1347075; Potency, µM (titrated, usually from 46.1 µM), most hits filed as cytotoxic; hit rate 1.4% among 400,000; KB-3-1 viability, CellTiter-Glo ATP luminescence, 72 h; further: potency means the concentration at half of the fitted maximal effect; on the % scale 0 is the no-effect control and ±100 the full control effect; nearly all actives have a fitted effect of over 60% in size
#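 Using CellTiter-Glo luminescence, growth of non-resistant KB-3-1 adenocarcinoma cells is assessed 72 h after pin-tool compound addition at 37 °C. Normalized responses across the concentration series yield fitted curves.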
# * marks the source's active call; other numbers are inactive results; i = inactive; ? = inconclusive; / = no result shown. This is a sample that favours compounds with a hit; in the whole collection about 7.6% have one here. Unless noted, the call rests on the fitted dose curve; in most records, active means well fitted curve in the direction sought with a large enough effect; inconclusive means small, poorly fitted or top-dose-only effect, or another doubt; inactive means no such curve, though single readings can be large; an effect the other way counts as inactive or inconclusive.
SMILES,KB-V1 MDR tox,KCNH2 WT inh,MCF10A rereplic,KCNH2 3.1 inh,SW480 rereplic,KB-3-1 tox
CCc1ccc(S(=O)(=O)/N=C2\C=C(Nc3ccc(C(=O)O)cc3)C(=O)c3ccccc32)cc1,i,-4.8,4.61µM*,1.0,9.2µM*,?
C=C(C)COc1ccc2c(CC)cc(=O)oc2c1C,20.6µM*,6.0,11.9%,-20.0,-3.7%,?
COc1ccc(Cl)cc1NS(=O)(=O)c1ccc(OC)c(OC)c1,16.4µM*,-2.6,0.8%,-1.6,-5.9%,i
Cc1ccc(S(=O)(=O)N2CCCN(c3nc4cc(C)ccc4cc3C#N)CC2)cc1,?,-0.1,?,-18.4,-3.0%,i
CSc1ccccc1OCc1cc(C(=O)NCCC2=CCCCC2)no1,23.1µM*,-6.0,9.0%,-15.4,1.8%,i
COc1cccc(-n2c(SCC(=O)Nc3cc(C)ccc3C)nc3c(oc4ccccc43)c2=O)c1,i,/,/,/,/,i
Cc1cc2n(n1)C(c1cn(-c3ccccc3)nc1C)Nc1c(C)cccc1-2 (configuration not stated),?,2.5,6.2%,-10.4,-12.3%,i
CCN(CC)S(=O)(=O)c1ccc2c(c1)nc(CCC(=O)Nc1ccc3c(c1)OCO3)n2CC,14.6µM*,1.4,2.3%,-5.8,-5.0%,i
Cc1cccc(C(=O)OCC(=O)c2c(C)[nH]c3ccccc23)c1O,i,-3.7,9.6%,2.9,-19.3%,i
Clc1ccc(C=NNc2ccccn2)c(Cl)c1,i,39.8,11.1%,5.7,-3.9%,i
CNC(=S)NC1CC2CCCC(C1)N2Cc1ccc(C)cc1 (configuration not stated),i,/,?,-83.1*,-48.7%,i
Cc1ccc(C(=O)N2CC(=O)Nc3ccc(F)cc3C2c2ccc(F)cc2)cc1[N+](=O)[O-] (configuration not stated),i,3.7,4.1%,3.6,?,i
CC1(C(=O)NCc2ccc(F)c(F)c2)Cc2c(-c3cccc(C(F)(F)F)c3)ccnc2O1 (configuration not stated),i,/,/,/,/,i
COC(=O)[C@H](C)NC(=O)Nc1ccc(OC)cc1OC,i,-1.3,-0.6%,-23.8,2.7%,i
Cc1cc(N2CCOCC2)nc2ccc(NC(=O)CCC(=O)N3CCN(c4ccccc4)CC3)cc12,i,9.9,0.7%,11.8,-5.6%,i
CC(C)OCCCNC(=O)c1cccc(NC(=O)c2ccccc2)c1,16.4µM*,-4.2,2.0%,-13.2,-1.0%,i
C=CCN1C(=O)c2ccccc2Sc2ccc(C(=O)N3CCN(C)CC3)cc21,9.2µM*,10.4,-1.6%,0.1,-4.4%,i
CCOCC(=O)NC1CCc2cc(OC)c(OC)c(OC)c2-c2ccc(SC)c(=O)cc21 (configuration not stated),?,1.2,?,0.1,0.0517µM*,0.0058µM*
O=C(Cc1ccsc1)OCC(=O)c1ccccc1,i,-6.0,-0.3%,-6.1,-1.4%,i
COc1ccc(N2CCN(C(=O)CC34CC5CC(CC(C5)C3)C4)CC2)c([N+](=O)[O-])c1,18.4µM*,-4.6,?,-5.3,4.0%,?
Cc1cccc2cc(CN(CC3CCCO3)C(=S)NCc3ccco3)c(=O)[nH]c12 (configuration not stated),4.11µM*,20.7,7.2%,20.2,?,i
CC(C)Oc1ccc(C(=O)NC2(C(F)(F)F)NC(=O)N(CCCc3ccccc3)C2=O)cc1 (configuration not stated),9.2µM*,-9.0,13.8%,-12.0,?,?
Cc1ccc(C)c(NC(=O)c2cc(=O)c3ccccc3o2)c1,14.6µM*,2.9,?,?,0.4%,i
CC(=O)Nc1ccc(C(C#N)=Cc2ccc(N(C)CCC#N)cc2)cc1,?,-11.3,/,-15.0,/,i
CC(=O)Nc1cccc(-c2ccnc3c2CC(C)(C(=O)NCCc2ccccc2)O3)c1 (configuration not stated),?,/,/,/,/,4.11µM*
COc1ccc(CNC(=O)C2CCN(C(=O)Cc3ccccc3)CC2)cc1,?,1.5,1.7%,9.9,-3.5%,?
CCOC(=O)C1=C(C)Nc2sc(C(=O)c3ccc(C)cc3)c(N)c2C1c1ccc(C(=O)OC)cc1 (configuration not stated),i,1.9,3.66µM*,-5.9,18.4µM*,i
COc1ccc(-c2sc3cc4c(cc3c2C#CC2(O)CCCCC2)OCO4)cc1,i,/,23.1µM*,/,-1.6%,i
COc1ccc(C2CC(c3ccccc3Cl)=NN2c2ccc(S(N)(=O)=O)cc2)cc1 (configuration not stated),i,37.9,?,-11.1,2.31µM*,i
